MEKK2 mut-MEK5 = signal of MEK5 binding to mutant human MEKK2 PB1 domain; bead flow cytometry, Alexa488-MEK5 binding to MEKK2 mutant; percent response, % at 10 µM; actives 0.35% (n = 290,000); in the data active = percent response above about 24%, passing the limit was not always enough
CRFBP-R2 block = blocks CRF-induced signaling of the CRF-BP/CRF-R2 complex; actives 0.59% (n = 350,000); inhibition, % at 11.8 µM; HEK293 CRF-R2/CRF-BP, CRF-induced calcium fluorescence;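 active = inhibition of the ligand-induced calcium signal above about 50% at the single tested concentration, limit read from the data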
ABCB6 inh 2 = human ABCB6 transporter inhibition | K562-ABCB6 porphyrin accumulation, flow cytometry, 1 h; stronger effect = lower value | fluorescence ratio to DMSO, % at 10 µM | actives 0.19% (n = 360,000);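 active = fluorescence ratio to DMSO below 75%, the collection mean minus 3 SD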;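 note: signal is porphyrin accumulated inside mitochondria; 100% equals median channel fluorescence of DMSO control wells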
Target sequence (Q9NP58 whole entry, looked up): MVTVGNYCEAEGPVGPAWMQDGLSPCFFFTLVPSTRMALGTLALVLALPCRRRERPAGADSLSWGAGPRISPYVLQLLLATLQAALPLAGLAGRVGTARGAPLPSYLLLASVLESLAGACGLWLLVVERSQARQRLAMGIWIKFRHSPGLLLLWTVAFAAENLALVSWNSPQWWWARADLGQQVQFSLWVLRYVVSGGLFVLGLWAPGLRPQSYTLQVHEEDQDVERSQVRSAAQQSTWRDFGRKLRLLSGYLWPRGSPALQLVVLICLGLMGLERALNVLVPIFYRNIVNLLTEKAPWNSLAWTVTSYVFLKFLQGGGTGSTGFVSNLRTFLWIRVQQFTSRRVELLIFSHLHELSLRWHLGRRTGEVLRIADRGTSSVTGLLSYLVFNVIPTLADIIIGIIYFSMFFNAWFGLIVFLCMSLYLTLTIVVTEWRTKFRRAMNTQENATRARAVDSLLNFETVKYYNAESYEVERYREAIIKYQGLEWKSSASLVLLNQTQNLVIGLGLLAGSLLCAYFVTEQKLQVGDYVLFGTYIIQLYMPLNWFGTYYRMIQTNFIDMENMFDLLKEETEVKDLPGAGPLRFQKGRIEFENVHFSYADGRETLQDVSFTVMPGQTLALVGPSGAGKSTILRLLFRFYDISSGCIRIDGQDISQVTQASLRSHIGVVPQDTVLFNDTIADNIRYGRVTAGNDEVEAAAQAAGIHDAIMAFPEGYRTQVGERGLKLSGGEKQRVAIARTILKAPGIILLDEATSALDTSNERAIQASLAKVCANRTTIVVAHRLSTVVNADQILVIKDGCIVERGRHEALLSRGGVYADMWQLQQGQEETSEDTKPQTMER
MEKK3 PB1 HTS = modulators (inhibitors or enhancers) of MEK5 binding to human MEKK3 PB1 domain. actives 1.4% (n = 290,000). bead-based flow cytometry, Alexa488-MEK5 binding to MEKK3; actives lie on both sides; 0 = blocked by unlabeled MEK5, 100 = vehicle. binding response (% of control), % at 10 µM. Q99759;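 active = binding response more than 3 SD above or below the average of its plate-row segment, actives on both sides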;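 note: Alexa488 bead fluorescence after subtracting the streptavidin-only scavenger bead signal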
MEKK2 WT-MEK5 = raises or lowers MEK5 binding to wildtype human MEKK2 PB1 domain. bead flow cytometry, Alexa488-MEK5 binding to MEKK2 WT; actives lie on both sides. binding response (% of control), % at 10 µM. actives 1.1% (n = 290,000). AID 1531; in the data active = binding response below about 67% or above about 130%
CRFR2-BP ag = agonists of human CRF-binding protein/CRF-R2 receptor complex | HEK293 CRF-R2/CRF-BP, calcium dye fluorescence (FLIPR); percent of saturating CRF peptide response | activation, % at 13.2 µM | actives 0.46% (n = 350,000);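 active = activation of at least 50%, plus an integration ratio under a set limit after plate pattern correction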;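 note: plate controls were neutral control wells without compound for no effect and CRF at EC100 for full effect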
MEKK2wt confirm = raises or lowers MEK5 binding to wildtype human MEKK2, retest | shares compounds with MEKK3 PB1 HTS | bead flow cytometry, Alexa488-MEK5 binding to MEKK2 WT; actives lie on both sides | binding response (% of control), % at 10 µM | actives 2.4% (n = 5,900) | AID 1892; in the data active = binding response below about 16% or above about 210%; inactive = in between
MEKK2mut-MEK5 = signal of MEK5 binding to mutant human MEKK2, retest; shares compounds with MEKK3 PB1 HTS; bead flow cytometry, Alexa488-MEK5 binding to MEKK2 mutant; percent response, % at 10 µM; actives 2% (n = 5,900); in the data active = percent response mostly above about 71%, no sharp cut-off; inactive = mostly below about 38%;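 note: higher means compound restores mutant binding toward wildtype level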
MEKK3-MEK5 inh = MEKK3-MEK5 PB1 inhibition, single concentration confirmation; shares compounds with MEKK3 PB1 HTS; bead flow cytometry, Alexa488-MEK5 binding to MEKK3; stronger effect = lower value; actives 1.8% (n = 5,900); binding response (% of control), % at 10 µM;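 active = binding response below 72% of control, or above a set upper limit, though filed actives all read lower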;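 note: 100% = DMSO only wells and 0% = binding blocked by excess unlabeled MEK5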
Starred values were filed as active, the others as inactive; i = inactive; nt = not tested or not shown; + = active, no number; [ ] = another dose, or the depositor's remark. The list is not random: actives were taken first. Their share in the collection is about 2.9%.

SMILES	MEKK2 mut-MEK5	CRFBP-R2 block	ABCB6 inh 2	MEKK3 PB1 HTS	MEKK2 WT-MEK5	CRFR2-BP ag	MEKK2wt confirm	MEKK2mut-MEK5	MEKK3-MEK5 inh
CCOC(=O)c1ccc2ncc(C(=O)OCC)c(NCCN3CCOCC3)c2c1	2	11	94	103	108	0	nt	nt	nt
Cc1ccc(Nc2ncnc3c2nnn3Cc2ccccc2)cc1	29	-9	95	132*	134	1	104	1	103
O=C(c1cc2ccccc2o1)N1CCN(c2ncccn2)CC1	nt	2	97	nt	nt	0	nt	nt	nt
COc1ccc(C)cc1NC(=O)CCC(=O)Nc1ccc2nc(N3CCN(C)CC3)cc(C)c2c1	nt	12	nt	nt	nt	0	nt	nt	nt
CCC(=O)Nc1ccc(C2=Nn3c(nnc3C(C)C)SC2)cc1	2	-8	103	103	98	-4	nt	nt	nt
COCc1nnc(NC(=O)c2cccc(NC(=O)c3ccccc3)c2)s1	-5	-7	104	99	94	1	nt	nt	nt
Cc1c(CN2CCC(CO)(CCOc3ccccc3)CC2)[nH]c2c(Cl)cccc12	28	-27	97	115	240*	0	195	50	108
Cc1ccc(NC(=O)c2nc3nccc(C)n3n2)cc1S(=O)(=O)N1CCCCC1	nt	3	98	nt	nt	-1	nt	nt	nt
NC1=NC[C@H](Cc2ccc(O)cc2)N1CCC12CC3CC(CC(C3)C1)C2	21	0	99	108	138*	-2	128	8	100
C=CCn1c(SCC(=O)NC2CCCCC2)nnc1-c1sc(N)nc1C	-13	-1	86	3.0*[inhibitor]	3.0*[inhibitor]	2	97	2	104
Cc1ccc(NC(=O)CC2SC(=NCC3CCCO3)NC2=O)cc1Cl (stereo not given)	-1	-13	96	139*	101	-2	96	-6	102
CCCC(=O)Nc1ccc(C(=O)COC(=O)c2cc(C)oc2C)cc1	nt	-8	97	nt	nt	0	nt	nt	nt
COc1ccc(/C=C/c2cc(-c3ccc(C)cc3)o[n+]2C)cc1	18	-27	111	109	155*	5	112	9	95
N#Cc1ccc(NC(=O)Nc2ccc(Oc3ccc(NC(=O)Nc4ccc(C#N)cc4)cc3)cc2)cc1	42	11	92	106	150*	4	141	16	101
Cn1cc([N+](=O)[O-])c(C(=O)NC2CCCCCC2)n1	2	-4	96	104	104	1	nt	nt	nt
CCc1c(C)nc2cc(-c3ccc(OC)c(OC)c3)nn2c1N1CCCC1	-28	-25	101	2.0*[inhibitor]	-1.0*[inhibitor]	0	106	0	109
CC(=O)N1c2ccc(S(=O)(=O)N(C)CC(=O)N3CCCC3)cc2CC1C (stereo not given)	4	-5	94	101	101	0	nt	nt	nt
CC(OC(=O)c1cccs1)C(=O)NCc1ccccc1 (stereo not given)	9	13	97	131*	121	1	97	-3	101
COc1ccc(-c2noc(N3CCC(C(=O)Nc4cc(OC)c(OC)c(OC)c4)CC3)n2)cc1	10	3	104	103	107	-1	nt	nt	nt
CN(C)CCNC(=O)c1ccc2c(=O)n(Cc3ccc(Cl)cc3)c(=S)[nH]c2c1	25*	-29	i	111	138*	3	115	10	105
Cc1cc(NC(=O)Cn2nc(C(=O)O)c3ccccc3c2=O)ccc1Br	-7	-1	98	102	98	0	nt	nt	nt
O=Cc1ccc(-c2c(-c3ccccc3)oc3c2C(OCCCCO)CCC3)o1 (stereo not given)	nt	nt	106	nt	nt	nt	nt	nt	nt
CCC(C)N1CCN(C(=O)C2CCN(S(=O)(=O)c3c(C)noc3/C=C/c3ccco3)CC2)CC1 (stereo not given)	0	-7	103	97	104	8	nt	nt	nt
COc1ccc(S(=O)(=O)N(CCC(N)=O)Cc2ccco2)cc1OC	-21	15	108	50*[inhibitor]	54	0	104	2	103
NS(=O)(=O)c1cccc(NC(=O)c2ccccc2NS(=O)(=O)c2ccc(F)cc2)c1	1	-13	96	97	93	2	nt	nt	nt
SMILES	MEKK2 mut-MEK5	CRFBP-R2 block	ABCB6 inh 2	MEKK3 PB1 HTS	MEKK2 WT-MEK5	CRFR2-BP ag	MEKK2wt confirm	MEKK2mut-MEK5	MEKK3-MEK5 inh
CSc1ccc(/C=C2\C(=N)N3N=C(CC(=O)N4CCOCC4)SC3=NC2=O)cc1	8	7	94	104	111	-4	nt	nt	nt
COc1cc(/C=N/S(=O)(=O)CCc2ccccc2)cc(OC)c1O	0	-4	104	128*	103	1	103	-1	100
Brc1ccc(CN2CCCCCC2)cc1	nt	1	96	nt	nt	2	nt	nt	nt
CC(=O)Nc1cccc2c1C(=O)N(c1cccc(OC(C)=O)c1)C2=O	-14	4	107	83	79	2	nt	nt	nt
Cc1csc(N2CCN(c3cc4c(cc3Cl)nc(-c3ccncc3)n4CCCN3CCCC3)CC2)n1	22	-7	100	102	147*	1	164	51	107
COc1cccc2c(=O)c(C/C=C(/C)Cl)c(C)[nH]c12	-8	3	103	79*[inhibitor]	88	-1	104	5	102
CN(C)CCCN(C(=O)COc1ccccc1)c1nc2c(F)cccc2s1	0	-12	98	109	124	3	nt	nt	nt
CCN1C(=O)c2cccc3c(S(=O)(=O)Nc4ncccc4C)ccc1c23	-10	-11	105	82*[inhibitor]	85	1	105	3	105
C=C(C)CN(CC)C(=O)CN1C(=O)NC2(CCCc3ccccc32)C1=O (stereo not given)	8	-13	100	103	104	3	nt	nt	nt
CCOC(=O)C(=NC(C)C)NNc1cc(Cl)ccc1Cl	0	20	99	141*	104	0	100	-1	100
Cc1cccc(C(=O)N2CCN(c3ncnc4c3cnn4-c3ccccc3)CC2)c1	24*	-14	92	106	100	-4	97	-2	100
Cc1c(C(=O)N2CCN(C)CC2)oc2ccc(S(=O)(=O)N3CCOCC3)cc12	-16	-7	106	2.0*[inhibitor]	2.0*[inhibitor]	0	98	-2	96
O=C(O)CC1(CC(=O)Nc2ccc(F)cc2F)CCCCC1	-2	1	95	95	94	-2	nt	nt	nt
